Redox H2O2 prof: compounds producing H2O2 with reducing agent – biochemical, NIH compound library profiling, artefact control for MLSCN library redox annotation, primary screen | activation, % at 10 µM | hit rate 0.03% among 200,000 | AID 878 | DTT-dependent redox cycling H2O2, phenol red/HRP absorbance; 100% = 100 µM peroxide control, 0% = buffer;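 active = activation of at least 50% relative to the plate's high and low controls in the primary single-dose screen; inactive = activation below 50%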;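 also: compound incubated with DTT at 0.8 mM final as the reducing agent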
S1P3 antag: antagonists of human S1P3 receptor; Q99500; CHO S1P3 NFAT-BLA reporter, FRET fluorescence, antagonist mode; inhibition, % at 4.98 µM; hit rate 0.27% among 170,000; AID 485;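 active = inhibition above the plate cutoff, the mean inhibition of test wells on that plate plus 3 SD, cut at about 28% in these data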;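 also: cells challenged with S1P at its EC80 of 0.8 µM; blue over green emission ratio from cleaved BLA substrate after 4 h stimulation; 0% = S1P-stimulated wells and 100% = unstimulated DMSO-only wells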
Target sequence (Q99500 whole entry, looked up): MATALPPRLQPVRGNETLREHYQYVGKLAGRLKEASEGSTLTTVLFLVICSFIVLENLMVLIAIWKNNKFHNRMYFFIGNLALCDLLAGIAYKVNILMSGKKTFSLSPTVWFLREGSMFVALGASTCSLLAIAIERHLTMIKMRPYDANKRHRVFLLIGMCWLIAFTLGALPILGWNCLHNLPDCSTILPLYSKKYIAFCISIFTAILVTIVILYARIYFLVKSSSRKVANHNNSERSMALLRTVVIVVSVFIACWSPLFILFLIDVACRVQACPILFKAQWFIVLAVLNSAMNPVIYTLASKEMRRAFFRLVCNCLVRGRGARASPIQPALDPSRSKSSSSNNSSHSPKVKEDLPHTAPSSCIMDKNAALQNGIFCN
Arbovirus inh: arbovirus infection inhibition; arbovirus infection cell-based antiviral screen; inhibition, % at 10 µM; hit rate 0.37% among 200,000; in the data active = inhibition above about 30%
p97 inhibitor: human p97 ATPase inhibition; hit rate 0.42% among 220,000; recombinant p97 ATPase, Kinase-Glo ATP luminescence, 3 h; AID 1481; P55072; inhibition, % at 8 µM; in the data active = inhibition above about 15%;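 also: 0% = DMSO vehicle and 100% = wells lacking enzyme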
S1P4 ag: human S1P4 receptor agonism. O95977. activation, % at 4.98 µM. hit rate 0.35% among 220,000. S1P4-expressing cell line, agonist reporter assay. AID 1509; in the data active = activation above about 11%;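 also: 0% = DMSO vehicle and 100% = reference agonist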
S1P4 antag: human S1P4 receptor antagonism | O95977 | S1P4-expressing cells, antagonist mode, reporter read-out | inhibition, % at 4.98 µM | hit rate 0.26% among 220,000 | AID 1510; in the data active = inhibition above about 29%;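 also: 0% = wells stimulated with agonist and 100% = vehicle wells without agonist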
S1P4 ag conf: confirmation of human S1P4 receptor agonists; hit rate 7% among 740; shares compounds with S1P4 ag; S1P4 agonist cell-based reporter assay; activation, % at 4.98 µM; in the data active = activation above about 12%;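 also: 0% = vehicle and 100% = full reference agonist response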
S1P1 ag: activates human S1P1, counter-screen for S1P4 agonists | activation, % at 4.98 µM | S1P1 agonist cell-based assay, activation | hit rate 4% among 740 | shares compounds with S1P4 ag | AID 1563; in the data active = activation above about 21%;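 also: 0% = vehicle wells and 100% = reference agonist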
Starred values were filed as active, the others as inactive; . = no result given. Most compounds without a hit are left out; they make up all but 1.6% or so of the library.

SMILES	Redox H2O2 prof	S1P3 antag	Arbovirus inh	p97 inhibitor	S1P4 ag	S1P4 antag	S1P4 ag conf	S1P1 ag
Nc1nnc(SCC(=O)OCC(=O)Nc2ccc(Br)cc2F)s1	-0.5	-3.6	9.5	3.2	3.1	-28.4	.	.
O=S(=O)(NC1CCCCC1Nc1ccccc1)c1ccccc1 (stereo unspecified)	0.3	-3.1	10.8	-0.9	15.5*	-11.7	-1.7	2.9
Cc1ccc(OCC(=O)N2N=C(c3ccncc3)CC2(O)C(F)(F)F)cc1C (stereo unspecified)	.	5.5	.	-3.2	0.1	2.5	.	.
O=C(Nc1nnc(SCc2ccc(F)cc2)s1)c1ccc2ncsc2c1	-0.3	-4.7	-7.5	5.5	0.3	-18.2	.	.
CCOc1ccc(C(CC(=O)O)NC(=O)COc2ccccc2)cc1OC (stereo unspecified)	-1.1	-23.2	11.0	1.5	43.8*	-19.5	-2.7	-8.3
CCS(=O)(=O)CCSc1nc2ccccc2s1	-0.7	-23.0	-0.9	-7.5	-0.8	-20.9	.	.
COc1ccc(CCC(=O)N2CCCSC2=Nc2ccc(C(C)=O)cc2)cc1	-0.1	-8.8	-20.9	-1.1	23.5*	-5.3	1.0	-0.6
CCOc1cc(C(N)=O)cc(Cl)c1OCc1ccccc1	-3.5	-8.8	-2.3	3.4	24.3*	0.7	-2.5	-1.5
Cc1cc(=O)oc2cc(OC(=O)c3ccco3)ccc12	-0.6	6.8	3.0	5.7	2.3	-6.9	.	.
Cc1ccc(CNC(=O)C2CN(S(C)(=O)=O)c3cc(Cl)ccc3O2)cc1 (stereo unspecified)	0.0	-12.9	2.5	-0.5	63.4*	-22.6	-2.3	3.1
COc1ccc(C(=O)NCC(=O)OCC(=O)Nc2c(C)n(C)n(-c3ccccc3)c2=O)cc1	-0.5	.	4.0	2.1	103.9*	-7.0	-2.2	-6.9
O=C(Nc1nnc(C2CC2)s1)c1ccc(S(=O)(=O)c2ccccc2)cc1	-3.0	.	-6.6	-1.4	14.1*	-13.8	-1.7	0.9
COc1ccc(-n2nnnc2S(=O)(=O)Cc2ccc(C(=O)O)cc2)cc1	-1.6	-10.7	8.9	6.3	-3.8	-9.1	.	.
COc1ccc(CC(=O)Nc2ccccc2N2CCCCC2)cc1OC	.	-10.9	.	-2.9	3.5	22.1	.	.
O=C(NCc1cccc(F)c1)C1CCN(C(=O)c2sccc2-n2cccc2)CC1	0.8	-4.6	7.7	3.8	2.9	-17.5	.	.
Cc1cc(Nc2cccc(F)c2)nc(-c2ccccc2O)n1	-0.1	18.2	10.6	2.9	0.1	-4.6	.	.
COc1cc(C(F)(F)F)c(C(=O)N(C)Cc2ccc(Cl)c(Cl)c2)cn1	.	-0.2	.	-1.1	14.7*	2.4	-1.7	-1.5
O=C(O)c1ccc(Br)cn1	-1.7	-27.5	9.4	2.4	27.4*	2.0	-2.0	2.3
O=C(Nc1nccs1)C(=O)c1c[nH]c2ccccc12	0.2	.	-4.0	6.6	-1.0	8.5	.	.
CN(C)CCCNS(=O)(=O)c1ccc(N2CCC(c3ccc(Cl)cc3)=N2)cc1	0.4	.	-49.6	1.5	96.0*	-67.5	58.6*	153.3*
O=C(COC(=O)C1CC1)NCc1ccccc1Cl	0.3	.	-1.4	4.9	-2.5	-23.8	.	.
O=S(=O)(NC1CCCCC1NS(=O)(=O)c1ccc(F)cc1)c1ccc(F)cc1 (stereo unspecified)	-0.2	11.7	2.5	-3.8	14.9*	-12.2	-2.0	-1.0
COc1ccc(CC2(CO)CCN(Cc3cnn(C)c3C)CC2)cc1	-0.6	-11.4	-3.3	3.1	17.4*	7.9	-1.3	-8.5
Cc1oc2cc(OC(=O)c3ccco3)ccc2c(=O)c1-c1nc2ccccc2n1C	1.0	-10.3	1.6	2.5	11.9*	-13.4	-1.8	-3.3
Cc1ccc(CN2CCN(Cc3cn[nH]c3-c3ccccc3)CC2CCO)o1 (stereo unspecified)	0.3	-8.3	1.6	-1.5	3.1	-7.2	.	.
SMILES	Redox H2O2 prof	S1P3 antag	Arbovirus inh	p97 inhibitor	S1P4 ag	S1P4 antag	S1P4 ag conf	S1P1 ag
Cn1c(=O)c2c(nc(SCC(=O)NCC3CCCO3)n2Cc2ccc(F)cc2)n(C)c1=O (stereo unspecified)	0.0	-7.1	-2.9	-3.4	0.2	0.7	.	.
Cc1ccc(CN2CCN(Cc3cn[nH]c3-c3cccc(F)c3)CC2CCO)o1 (stereo unspecified)	-1.2	-5.6	3.7	-1.4	15.1*	-0.6	-1.4	-4.6
CC[n+]1c(/C=C2\Sc3ccccc3N2C)ccc2cccc(C)c21	-1.4	25.3	-35.2	-0.5	-0.6	-18.6	.	.
COCCNC(=O)c1ccccc1NC(=O)Cc1ccccc1[N+](=O)[O-]	-1.8	-6.3	1.5	4.6	234.7*	-0.5	-2.9	-6.8
Oc1ccc2cc(Br)ccc2c1CN1CCCC1	-0.7	-9.8	23.1	3.4	0.0	4.0	.	.
COc1ccc([N+](=O)[O-])cc1NC(=O)Cc1ccc(Cl)cc1	0.8	-7.2	3.5	2.1	14.6*	-5.6	-0.8	-7.9
O=C(CSc1ccccc1)NCc1cccnc1	-0.5	.	-0.5	2.5	-0.2	-8.2	.	.
CC(C)c1csc(CN2CCC(N3CCC(C(=O)N4CCOCC4)CC3)CC2)n1	-0.3	-14.4	-17.8	2.9	-0.1	8.6	.	.
O=C(OCCNC(=O)c1ccc2ccccc2n1)c1ccc(F)cc1	0.5	.	8.8	-3.2	-0.8	-2.8	.	.
COc1nc2ccc(C)cc2cc1-c1noc(-c2ccccc2)n1	0.1	.	-1.9	2.8	-1.3	2.7	.	.
N#Cc1cc([N+](=O)[O-])cnc1N(CCO)CCO	0.1	-3.7	0.4	5.2	0.5	-4.4	.	.
CCc1nnc(NC(=O)c2ccc(Cl)c(S(=O)(=O)N3CCc4ccccc4C3)c2)s1	0.4	-1.3	2.0	-1.0	19.9*	-7.8	-2.0	1.3
CS(=O)(=O)N1CCc2cc(C(=O)N3CCOCC3)ccc21	0.8	-6.8	8.5	10.2	26.9*	1.6	-1.6	-3.5
Cn1c(Cc2cccc3ccccc23)nnc1SCC(=O)N1CCN(c2ccccc2)CC1	1.7	.	-31.9	-2.8	-3.2	-1.8	.	.
Nc1n[nH]c2cc(=O)n(-c3cccc(C(F)(F)F)c3)nc12	-1.5	-2.0	8.5	6.2	65.2*	-21.1	-1.9	-7.1
Nc1nnc(SCC(=O)OCC(=O)Nc2ccc(Br)cc2)s1	-0.1	-21.0	7.6	2.7	61.7*	-10.7	-2.0	-5.0
CCOc1ccc(NC(=O)CCn2c(=O)[nH]c3ccsc3c2=O)cc1	0.1	.	1.6	-4.2	24.1*	-3.5	-1.2	-3.8
CC(C)NC(=O)C1CCN(C(=O)c2cc3sccc3n2Cc2ccc(F)cc2)CC1	2.1	-1.6	9.3	2.9	16.0*	1.7	0.3	6.9
O=C(OCn1nnc2ccccc2c1=O)c1cc(-c2ccccc2Cl)nc2ccccc12	0.6	-6.0	-7.2	-0.2	2.9	-10.2	.	.
COCCNC(=O)c1ccc2c(=O)n(Cc3ccco3)c(SCC(=O)NC3CCCC3)nc2c1	7.0	.	3.6	-0.1	12.4*	2.0	-2.1	-8.9

Screening results: PubChem, several laboratories
